According to PubChem BioAssay (NCI):
Several values for one entry are separate records, joined by “and”; a condition that tells them apart may be missing. Identical values can stand only once. About 83,000 compounds went through this panel and 20% of them were active in at least one assay; those are over-represented in the sample as a whole.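 Growth was measured after 48 h exposure to one concentration of compound in 96-well plates. Values under 10 count as active.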 Activity calls are given as the source filed them.

Key:
Test in all cases: NCI-60 one-dose screen, 48 h (100 = growth as untreated, 0 = no growth, -100 = all killed)
Conditions in all cases: 10 µM unless noted
[1] = system: SR leukemia
[2] = system: RPMI-8226 leukemia
[3] = system: OVCAR-5 ovarian
[4] = system: OVCAR-4 ovarian
[5] = system: SK-OV-3 ovarian
[6] = system: IGROV1 ovarian
[7] = system: OVCAR-3 ovarian
[8] = system: HS 578T breast
[9] = system: NCI/ADR-RES ovarian
[10] = system: T-47D breast
[11] = system: BT-549 breast
[12] = system: MDA-MB-435 melanoma
[13] = system: SW-620 colon
[14] = system: MCF7 breast
[15] = system: HCT-116 colon
[16] = system: KM12 colon
[17] = system: HCC-2998 colon
[18] = system: OVCAR-8 ovarian

Row | SMILES | growth [1] | growth [2] | growth [3] | growth [4] | growth [5] | growth [6] | growth [7] | growth [8] | growth [9] | growth [10] | growth [11] | growth [12] | growth [13] | growth [14] | growth [15] | growth [16] | growth [17] | growth [18]
1 | CC(CN=Cc1ccccc1O)N=Cc1ccccc1O (configuration not stated) | 100% (inactive) | -6.87% (active) and 94% (inactive) | 104% (inactive) and 95.5% (inactive) | 109% (inactive) and 103% (inactive) | 104% (inactive) and 86.4% (inactive) | -14.8% (active) and 112% (inactive) | 97.4% (inactive) and 112% (inactive) | 90.7% (inactive) | 105% (inactive) and 101% (inactive) | 96.9% (inactive) and 94.2% (inactive) | 67.1% (inactive) and 118% (inactive) | 94% (inactive) and 122% (inactive) | 110% (inactive) and 96.8% (inactive) | 94.9% (inactive) and 95.8% (inactive) | 104% (inactive) and 102% (inactive) | 102% (inactive) and 113% (inactive) | – | –
2 | CCN(CC)C(=O)c1cccnc1 | 90.5% (inactive) | 105% (inactive) | 99.4% (inactive) | 112% (inactive) | – | 130% (inactive) | 109% (inactive) | 108% (inactive) | 111% (inactive) | – | 98.5% (inactive) | 97.9% (inactive) | 106% (inactive) | 108% (inactive) | 105% (inactive) | 104% (inactive) | 109% (inactive) | –
3 | Nc1ccccc1SC1CC(=O)N(c2cccc3ccccc23)C1=O (configuration not stated) | 88% (inactive) | 86.3% (inactive) | 101% (inactive) | 93.6% (inactive) | – | 99.1% (inactive) | 101% (inactive) | 97.9% (inactive) | 96.1% (inactive) | – | 102% (inactive) | 88.7% (inactive) | 94.4% (inactive) | 88.2% (inactive) | 89.4% (inactive) | 101% (inactive) | 100% (inactive) | –
4 | O=C1C2=C(C(=O)c3ccccc31)C(O)(S(=O)(=O)O)C(O)(S(=O)(=O)O)C1N=CC=CC21 (configuration not stated) | 12.6% (inactive) and 61.2% (inactive) | 22.9% (inactive) and 44.8% (inactive) | 51.9% (inactive) | 28.7% (inactive) and 24.3% (inactive) | – | 33% (inactive) and -16.2% (active) | 22.4% (inactive) and 3.66% (active) | 13.3% (inactive) | 11.3% (inactive) | 39% (inactive) and -21.9% (active) | 39.6% (inactive) and 24.6% (inactive) | 44.1% (inactive) and 39% (inactive) | 32.5% (inactive) and 21.5% (inactive) | 29.1% (inactive) and 24.9% (inactive) | 23.1% (inactive) and 8.66% (active) | 41.6% (inactive) and 32.6% (inactive) | – | –
5 | Nc1ccn(C2OC(CO)C(O)C2O)c(=O)n1 (configuration not stated) | 14.8% (inactive) | – | – | 99.9% (inactive) [middle of 4 runs] | – | – | – | – | – | 55.5% (inactive) and 58.3% (inactive) and 101% (inactive) | – | – | – | – | – | – | – | –
6 | S=C(S)N1CCCC1 | – | 93% (inactive) and 91.3% (inactive) | 112% (inactive) and 113% (inactive) | 117% (inactive) and 96.8% (inactive) | 116% (inactive) and 112% (inactive) | 58.9% (inactive) and 56.5% (inactive) | 69.5% (inactive) and 100% (inactive) | 106% (inactive) | 107% (inactive) and 99.1% (inactive) | 98.4% (inactive) and 89% (inactive) | 91% (inactive) and 114% (inactive) | 109% (inactive) and 90.9% (inactive) | 96.2% (inactive) and 84.8% (inactive) | 72.9% (inactive) and 61.8% (inactive) | 89.7% (inactive) and 86.2% (inactive) | 90.4% (inactive) and 93.9% (inactive) | 113% (inactive) and 94.9% (inactive) | 106% (inactive) and 94.1% (inactive)
7 | N#C/C(=C/c1c(O)ccc2ccccc12)C(N)=O | – | 88.2% (inactive) | 105% (inactive) | 92% (inactive) | 92.6% (inactive) | 93.4% (inactive) | 90.1% (inactive) | 113% (inactive) | 94.6% (inactive) | 87.5% (inactive) | 93.7% (inactive) | 104% (inactive) | 94.6% (inactive) | 95.1% (inactive) | 101% (inactive) | 93.8% (inactive) | – | 105% (inactive)
